Only some compounds are listed: those with a hit (about 1.4% of all), similar ones and a draw of the others.
MIN6 prolif: induces beta-cell replication in MIN6 cells | MIN6 cells proliferation, ATPlite luminescence, 48 h; cells starved in 0.2% serum; 100% = growth in 10% serum | 330,000 tested, 0.29% active | proliferation, % at 10 µM | AID 2380;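 active = compounds whose signal lies at least 3.5 SD above the mean of all wells on their plate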;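 note: 0% = DMSO-treated cells in low-serum medium and 100% = 10% serum control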
HSV augment: HSV replication enhancement; HSV replication augmentation in cells, fold increase; maximum fold increase; 220,000 tested, 0.005% active; AID 1956; in the data active = maximum fold increase above about 1.5; inconclusive = no clear call, values can overlap the other calls; tested in PC3 cells
pCIP destab: p/CIP protein destabilization; F442A p/CIP-EGFP cells, EGFP fluorescence, 16 h; 290,000 tested, 0.01% active; decrease of EGFP signal, % at 10 µM;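 active = EGFP signal decrease of at least 30% at 10 µM or well 3 SD below plate mean, unless failing retest; inactive = the rest, including hits failing retest or dose response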
V-ATPase pHluor: regulators of yeast V-ATPase proton transport | S. cerevisiae, pHLuorin cytosolic pH fluorescence | response, % at 10 µM | AID 504577 | 350,000 tested, 0.37% active; in the data active = response mostly above about 7.3%, no sharp cut-off; inactive = mostly below about 5.4%; note: actives read high
H9c2 protect: protects H9c2 cardiomyocytes from peroxide injury; H2O2 injury protection, ATPLite, 2 h; protection from H2O2 cell death, % at 20 µM; 360,000 tested, 0.63% active;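 active = compounds giving at least 50% protection of heart cells from peroxide-induced death in the single-dose screen, raw or plate-pattern-corrected value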;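 note: 0% = DMSO wells with peroxide and 100% = DMSO wells without peroxide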
CR mimetic SO: caloric restriction mimetics inhibiting age-related superoxide in yeast; 330,000 tested, 0.18% active; S. cerevisiae aged cells, superoxide DHE fluorescence; hits give low values; superoxide response (% of plate mean), % at 10 µM;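 active = superoxide response under a set limit, about three screen SD below normal, cut at about 65% in these data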;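 note: yeast aged for seven days with compound at 30 °C before DHE staining; 100% = average MFI of all compound-treated wells on the plate with controls excluded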
* = called active by the depositor; i = inactive; ? = inconclusive; · = no result given.

SMILES | MIN6 prolif | HSV augment | pCIP destab | V-ATPase pHluor | H9c2 protect | CR mimetic SO
CC(C)Nc1ncnc2c1cnn2Cc1ccc(Cl)cc1 | 1 | · | -17 | 6 | 10 | 94
CC(=O)Nc1cccc(NC(=O)c2cc(-c3cccnc3)nc3ccc(Br)cc23)c1 | -4 | i | -13 | -2 | 80* | 73
N#Cc1cccc2c1-c1ccccc1/C2=N/NC(N)=O | 1 | · | 4 | -1 | 56* | 105
Oc1ccc(/C=N/N=C(c2ccccc2)c2ccccc2)c(O)c1O | · | ? | -16 | 8 | 85* | 124
COc1ccc(C(=O)Nc2ccc3c(c2)n(C)c(=O)n3C)cc1OC | -1 | · | 6 | -1 | 10 | 105
COc1ccc(N(C(=O)c2snc(C(N)=O)c2N)C(C(=O)NCc2ccccc2)c2ccc(O)cc2)cc1OC (configuration not stated) | -2 | · | 10 | -2 | 3 | ·
O=C(NCc1ccco1)/C(=C/c1ccc([N+](=O)[O-])cc1)NC(=O)c1ccco1 | -4 | · | -7 | 1 | 1 | 100
COc1cc(-n2c(=O)c3ccccc3n(Cc3cc(=O)n4ccccc4n3)c2=O)cc(OC)c1OC | 0 | i | -9 | -2 | 57* | 92
O=C(COC(=O)c1ccc([N+](=O)[O-])o1)Nc1ccc(N2CCOCC2)cc1 | -4 | · | · | -4 | 52* | 97
COC(=O)c1ccccc1S(=O)(=O)N(Cc1ccco1)Cc1cc2cc(OC)ccc2[nH]c1=O | 3 | i | 6 | 4 | 59* | 100
O=C(N/N=C/c1ccc(Cl)cc1Cl)c1ccncc1 | 1 | · | -2 | -1 | 3 | 104
O=C1C=C(N2CCOCC2)c2cccc3cccc1c23 | · | · | · | -3 | 61* | ·
c1cncc(-c2nc(NCC3COc4ccccc4O3)c3ccccc3n2)c1 (configuration not stated) | -4 | · | -19 | 0 | 52* | 105
CC(/C=C(\NC(=O)c1ccccc1)C(=O)N=Nc1c(O)[nH]c2ccc(C)cc12)=C\c1ccccc1 | -1 | i | -9 | 1 | 62* | 90
O=C(CN1CCN(C(=O)C2CCN(C(=O)/C=C/c3ccccc3)CC2)CC1)Nc1ccc(F)cc1 | · | · | · | 0 | 9 | ·
O=C(Nc1cccnc1)c1cc(-c2ccc(Cl)cc2Cl)on1 | 0 | · | 1 | 0 | -13 | 102
CC(C)(C)OC(=O)N[C@@H](C(=O)OC(C)(C)C)c1ccccc1 | 4 | · | · | -1 | -6 | 86
Cc1cc(C)n(-c2ccc(C(=O)NCC(c3ccco3)N3CCCC3)cc2)n1 (configuration not stated) | 0 | · | · | 16* | 4 | 112
Cc1ccnc(Nc2nc(-c3ccc(O)c(O)c3)cs2)c1 | -5 | · | -3 | 1 | 60* | 95
COc1ccc(CC(=O)NCCC(C)C)cc1S(=O)(=O)N1CCOCC1 | -5 | i | 0 | -2 | 1 | 111
O=C(/C=C/c1ccc(F)cc1)c1ccccc1Br | -7 | i | -14 | -1 | -7 | 80
CCN(CC)C(=O)c1ccc(-c2nnc(Nc3ccc(O)cc3)c3ccccc23)cc1 | -4 | · | -5 | -4 | 59* | 102
CC(OC(=O)Cc1c[nH]c2ccccc12)C(=O)NC1(C#N)CCCCC1 (configuration not stated) | 1 | · | -1 | 0 | 4 | 97
COc1cc(SC)ccc1C(=O)OCC(=O)N1CCN(C(C)=O)CC1 | -2 | · | · | 0 | 4 | 106
O=C1c2ccccc2C(=O)C1Cc1cccc2ccccc12 | -1 | i | 7 | 289* | 1 | 128
SMILES | MIN6 prolif | HSV augment | pCIP destab | V-ATPase pHluor | H9c2 protect | CR mimetic SO
CCOc1ccc(CCNC(=O)CSc2cc(=O)n(C)c3ccccc23)cc1OCC | 0.0* | i | -17 | 0 | -1 | 99
COc1cc(/C=N/NC(=O)c2ccncc2)ccc1OCC(=O)Nc1cccc([N+](=O)[O-])c1 | 0 | · | -3 | -1 | 4 | 114
CC(=O)N1CCN(c2ccccc2NC(=O)c2cc(Br)ccc2Cl)CC1 | 1 | i | -14 | 18* | -13 | 110
COc1ccccc1/C=C/C(=O)NCC(=O)N/N=C/c1cc(Br)ccc1OC | -2 | i | -26 | -2 | 98* | 100
Cc1cccn2c(=O)c3cc(C(=O)NCCN4CCOCC4)c(=N)n(Cc4ccc(F)cc4)c3nc12 | -8 | · | 1 | -2 | 10 | 109
COc1cccc(/C=N/NC(=O)Cn2nc(C)c([N+](=O)[O-])c2C)c1O | -2 | i | 2 | 0 | 54* | 93
Clc1ccc(CNc2nc(N3CCOCC3)nc(N3CCOCC3)n2)cc1 | 2 | i | 4 | -1 | -3 | 106
Cc1cnc(C)c(N2CCN(Cc3nc(-c4ccccc4)no3)CC2)n1 | -1 | i | -13 | 2 | -6 | 96
Nc1cc(Cl)ccc1Oc1ccc2ccccc2c1 | -2 | i | 0 | 16* | -22 | 112
O=C(N/N=C/c1cccc2nccnc12)c1ccncc1 | 4 | i | -5 | 3 | 65* | 82
CC(=O)NCCNc1nc2c(-c3ccccc3)nnn2c2ccccc12 | -1 | · | -8 | 4 | 55* | 99
CCOC(=O)C1=CCN(S(=O)(=O)c2ccccc2F)C1c1cccc(C)c1 (configuration not stated) | · | · | · | · | -4 | ·
Cc1cc(S(=O)(=O)Nc2ccc(C(=O)NCCCN3CCCC3=O)cc2)ccc1F | 3 | · | · | 6 | 9 | 99
O=C(CCN1C(=O)C2C3C=CC(C4CC34)C2C1=O)Oc1ccc(Br)cc1 (configuration not stated) | 0 | i | 6 | 13* | 12 | 91
NC(=O)NN=C1CCC(OCc2ccccc2)CC1CC(=O)O (configuration not stated) | · | · | · | · | 0 | ·
C=CCNc1nc(Nc2ccccc2F)nc(OCC)n1 | 3 | i | -1 | 0 | -5 | 97
O=C(/C=C/c1ccc(Cl)c([N+](=O)[O-])c1)Nc1cccnc1 | 0 | i | 3 | -4 | 50* | 105
CCOC(=O)c1c2ccccc2[n+]([O-])n1CCO | -2 | · | · | 6 | 7 | 95
O=S(=O)(c1ccccc1)N1CCN(c2nc(-c3cccnc3)nc3ccccc23)CC1 | -2 | · | · | 3 | 58* | ·
O=C(COc1ccc(Br)cc1)N1CCN(c2ncccn2)CC1 | 0 | · | · | -1 | 4 | 85
O=C(CN1CCCCC1)Nc1nc(-c2ccc(F)c(F)c2)cs1 | -3 | · | -15 | -5 | 55* | 128
COC(=O)c1ccccc1NC(=O)/C=C/c1cc(OC)c(OC)c(OC)c1 | 0 | i | -2 | 3 | 57* | 112
Cc1cc(C)cc(N=Cc2ccc([N+](=O)[O-])s2)c1 | -7 | i | -16 | 112* | -13 | 76
Cc1ccc(-c2csc(N3CCC[C@@H]3C(=O)NCCn3c(-c4ccncc4)nc4ccccc43)n2)cc1 | 0 | · | -3 | -2 | 69* | 100

Source: PubChem BioAssay
